# Data: PubChem BioAssay
# Active and inactive are the calls of the source. Cut-off read from the data, not from the text of the source, unless noted: active = inhibition above about 80%; inactive = the rest.
# What was measured:
# [1] = viability loss with induced miR-34 in A549 – imaging, A549 dox-inducible miR-34, nuclei and caspase counts, primary screen (AID 1347080;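 active = compounds whose cell count with miR-34 switched on is under 0.7 times the count with it off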); conditions: A549 miR-34 inducible, Hoechst nuclei count, 48 h
# [2] = MELAS cybrid and Rieske KO viability enhancers – cell-based, MELAS cybrids, Rieske KO mouse fibroblasts, CellTiter-Glo, primary screen (AID 1508586;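 active = mean z-score across replicates of 1.96 or higher in either the MELAS or the Rieske mutant cell line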;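 note: z relative to plate mean and SD of compound and empty wells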); conditions: low glucose
# [3] = growth inhibition, single agent or in combination, cell-based, chromothripsis tumors, cisplatin or BGB combos (AID 1671449); conditions: LFS_MB_P medulloblastoma cells;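 note: cells exposed for 96 hours; 0% = vehicle DMSO and 100% = killing by high DMSO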
# [4] = growth inhibition, single agent and combos, cell-based, chromothripsis tumors, cisplatin or BGB combos (AID 1671450); conditions: HDN33 neuroblastoma cells, stronger effect = higher value;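 note: cells exposed to compound for four days; 0% = vehicle DMSO and 100% = cell killing by high DMSO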
# [5] = growth inhibition, single agents and combos, ICB984, cell-based, cisplatin or BGB combos, synergistic combos for chromothripsis tumors (AID 1671451; call rule not given here;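 note: cells exposed for 96 hours before readout; 0% = vehicle DMSO and 100% = killing by high DMSO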); conditions: ICB984 medulloblastoma cells, drug combinations, stronger effect = higher value
# [6] = growth inhibition, single agents and combos, LFS_MB_1R, cell-based, cisplatin or BGB combos, synergistic combos for chromothripsis tumors (AID 1671452); conditions: LFS_MB_1R medulloblastoma cells, stronger effect = higher value;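 note: cells exposed for 96 hours before readout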
# [7] = growth inhibition, single agents and combos, HTB85, cell-based, BGB or cisplatin IC20 combos, synergistic combos for chromothripsis tumors (AID 1671453); conditions: HTB85 osteosarcoma cells, drug combinations, stronger effect = higher value;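 note: cells exposed for 96 hours before readout; 0% = vehicle DMSO and 100% = high DMSO killing control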
# [8] = growth inhibition, single agents and combos, CRL2098, cell-based, BGB or cisplatin IC20 combos, synergistic combos for chromothripsis tumors (AID 1671454); conditions: CRL2098 osteosarcoma cells, drug combinations, stronger effect = higher value;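 note: cells exposed for 96 h before readout; 0% = vehicle DMSO and 100% = killing by high DMSO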
# [9] = growth inhibition, single agents and combos, HD-MB03, cell-based, BGB or cisplatin IC20 combos, synergistic combos for chromothripsis tumors (AID 1671455; in the data active = inhibition above about 83%;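 note: 0% = vehicle DMSO and 100% = high DMSO as cytotoxic control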); conditions: HD-MB03 medulloblastoma cells, stronger effect = higher value
# [10] = growth inhibition, single agents and combos, UWB1.289, cell-based, BGB or cisplatin combos, synergistic combos for chromothripsis tumors (AID 1671456); conditions: UWB1.289 ovarian carcinoma cells, stronger effect = higher value;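 note: cells exposed to compound for four days; 0% = vehicle DMSO and 100% = killing by high DMSO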
# [11] = growth inhibition, single agents and combos, LFS_MB_2R, cell-based, cisplatin combos, synergistic combos for chromothripsis tumors (AID 1671457); conditions: LFS_MB_2R medulloblastoma cells, stronger effect = higher value;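 note: cells exposed to compound for four days before readout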
# [12] = growth inhibition, MDA-MB-436, cell-based, BGB or cisplatin combos, synergistic combos for chromothripsis tumors (AID 1671458; call rule not given here;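 note: cells exposed for 96 hours; 0% = vehicle DMSO and 100% = killing by high DMSO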); conditions: MDA-MB-436 breast carcinoma growth inhibition, drug combinations, stronger effect = higher value
# [13] = UWB1.289_BRCA1 ovarian cancer growth, cell-based, BGB or cisplatin combinations (AID 1671459); conditions: UWB1.289 BRCA1 ovarian carcinoma, drug combinations, stronger effect = higher value
# [14] = drug combination toxicity in non-malignant astrocytes – cell-based, BGB or cisplatin IC20 combos, cytotoxicity control for chromothriptic childhood tumor combination screen (AID 1671460); conditions: Human astrocytes, viability inhibition, drug combinations, at 0.5 µM, stronger effect = higher value;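 note: cells exposed to compounds for 96 hours before viability readout; 0% = vehicle and 100% = killing control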
# [15] = BT084 cell growth, single and combined drugs, ICGC_MB145, cisplatin and BGB IC40 combos (AID 1671461); conditions: BT084 medulloblastoma cells, drug combinations, stronger effect = higher value;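 note: cells exposed to drugs for 96 hours; 0% = vehicle DMSO and 100% = high DMSO full killing control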
# [16] = RCMB18 cell growth, single agent and combined, cisplatin and BGB IC40 combos (AID 1671462); conditions: RCMB18 medulloblastoma cells, stronger effect = higher value;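 note: cells exposed to compound for four days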
# [17] = CRL1545 cell growth, single agent and combined, cisplatin and BGB IC20 combos (AID 1671464); conditions: CRL1545 osteosarcoma cells, stronger effect = higher value;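 note: cells exposed to compound for 96 hours before readout; 0% = vehicle DMSO and 100% = high DMSO killing control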
# [18] = stronger effect = lower value, cell number ratio, induced over uninduced
# [19] = measured here: relative caspase fold change +Dox/-Dox
# [20] = measured here: total cells with miR-34 induction, stronger effect = lower value
# [21] = measured here: total cells without miR-34 induction
# [22] = MELAS cybrid survival, CellTiter-Glo 48 h, stronger effect = higher value
# [23] = Rieske KO mouse fibroblast survival, CellTiter-Glo 72 h
# [24] = at 0.5 µM, stronger effect = higher value
# [25] = measured here: combination with BGB IC20, at 0.005 µM
# [26] = measured here: combination with BGB IC40, at 0.005 µM
# [27] = measured here: combination with BGB IC40, at 0.05 µM
# [28] = measured here: combination with cisplatin, at 0.5 µM, stronger effect = higher value
# [29] = measured here: combination with cisplatin, at 5 µM, stronger effect = higher value
# [30] = measured here: with BGB IC20 combination, at 0.5 µM
# [31] = measured here: with cisplatin IC20 combination, at 0.5 µM
# [32] = measured here: 5 uM single agent, at 5 µM
# [33] = measured here: combination with cisplatin, at 0.5 µM
# [34] = measured here: combination with cisplatin, at 5 µM
# [35] = measured here: with BGB IC20, at 0.5 µM
# [36] = measured here: with BGB IC20, at 5 µM
# [37] = measured here: with cisplatin IC20, at 0.5 µM
# [38] = measured here: with cisplatin IC20, at 5 µM
# [39] = measured here: combination with BGB at IC20, at 0.5 µM
# [40] = measured here: combination with cisplatin at IC20, at 0.5 µM
# [41] = measured here: combo with BGB at IC20, at 0.5 µM
# [42] = measured here: combo with cisplatin at IC20, at 0.5 µM
# [43] = measured here: inhibition with BGB combination, at 0.05 µM
# [44] = measured here: inhibition with cisplatin combination, at 0.05 µM
# [45] = measured here: BGB combination, at 0.5 µM
# [46] = measured here: BGB combination, at 5 µM
# [47] = measured here: cisplatin combination, at 0.5 µM
# [48] = measured here: cisplatin combination, at 5 µM
# [49] = BGB combination, concentration series, at 5 µM
# [50] = cisplatin combination, concentration series, at 5 µM
# [51] = measured here: combo with BGB IC20
# [52] = measured here: combo with cisplatin IC20
# [53] = cisplatin combination, at 0.5 µM
# [54] = measured here: BGB IC40 combination 0.05 uM, at 0.05 µM
# [55] = measured here: BGB IC40 combination, at 0.05 µM
structure (smiles),measurement,setting,value
CC1OC(n2cc(F)c(=O)[nH]c2=O)C(O)C1O (stereo not drawn),fold change,[1]; [18],0.451 (active)
same,fold change,[1]; [19],2.09
same,cell count,[1]; [20],2920
same,cell count,[1]; [21],6480
same,z-score,[2]; [22],-0.306 (inactive)
same,z-score,[2]; [23],0.652
same,inhibition,[3]; [24],-9.42% (inactive)
same,inhibition,[3]; [25],-7.8%
same,inhibition,[3]; [26],-40.7%
same,inhibition,[3]; [27],-29.6%
same,inhibition,[3]; [28],-29.8%
same,inhibition,[3]; [29],-27.3%
same,inhibition,"[4]; BGB combo, at 5 µM",-8.24%
same,inhibition,[4]; at 0.5 µM,-30.6% (inactive)
same,inhibition,"[4]; cisplatin combo, at 5 µM",-12.9%
same,inhibition,[4]; [30],-22.1%
same,inhibition,[4]; [31],-19.8%
same,inhibition,"[4]; single agent, at 5 µM",-20.3%
same,inhibition,"[5]; BGB IC20 combo, at 0.005 µM",-5.88%
same,inhibition,"[5]; BGB IC40 combo, at 0.005 µM",-26.6%
same,inhibition,"[5]; BGB IC40 combo, at 0.05 µM",-7.54%
same,inhibition,[5]; at 0.5 µM,-15.5% (inactive)
same,inhibition,"[5]; cisplatin combo, at 0.05 µM",-10.5%
same,inhibition,"[5]; cisplatin combo, at 0.5 µM",-3.76%
same,inhibition,"[5]; cisplatin combo, at 5 µM",-40.8%
same,inhibition,[5]; [32],-21.2%
same,inhibition,[6]; at 0.5 µM,-23.1% (inactive)
same,inhibition,[6]; [27],-35.1%
same,inhibition,[6]; [33],-21.6%
same,inhibition,[6]; [34],-58.4%
same,inhibition,[7]; at 0.5 µM,-23.8% (inactive)
same,inhibition,[7]; [35],-38.6%
same,inhibition,[7]; [36],-31%
same,inhibition,[7]; [37],-26.6%
same,inhibition,[7]; [38],-40.3%
same,inhibition,"[7]; single agent, at 5 µM",-22%
same,inhibition,[8]; at 0.5 µM,-5.43% (inactive)
same,inhibition,[8]; [39],-21.1%
same,inhibition,[8]; [40],-73.9%
same,inhibition,[9]; at 0.5 µM,-15.3% (inactive)
same,inhibition,[9]; [41],-17.8%
same,inhibition,[9]; [42],-10.3%
same,inhibition,[10]; at 0.5 µM,-6.51% (inactive)
same,inhibition,[10]; [43],-35.5%
same,inhibition,[10]; [44],-17.5%
same,inhibition,[11]; at 0.5 µM,-17.7% (inactive)
same,inhibition,[11]; [33],-12.9%
same,inhibition,[11]; [34],-95.4%
same,inhibition,[12]; at 0.5 µM,-32.6% (inactive)
same,inhibition,[12]; [45],-38.6%
same,inhibition,[12]; [46],-19.2%
same,inhibition,[12]; [47],-54.4%
same,inhibition,[12]; [48],12%
same,inhibition,[13]; [49],-3.82%
same,inhibition,[13]; at 0.5 µM,-19.6% (inactive)
same,inhibition,[13]; [50],4%
same,inhibition,[14],-18.2% (inactive)
same,inhibition,[14]; [51],-17.6%
same,inhibition,[14]; [52],-13.1%
same,inhibition,[15]; at 0.5 µM,-33.9% (inactive)
same,inhibition,[15]; [53],-18.2%
same,inhibition,"[15]; cisplatin combination, at 5 µM",3.57%
same,inhibition,[15]; [54],-9.17%
same,inhibition,"[15]; single agent, at 5 µM",-31.7%
same,inhibition,[16]; at 0.5 µM,-20.6% (inactive)
same,inhibition,"[16]; cisplatin combo, at 5 µM",-44.8%
same,inhibition,[16]; [55],-8.2%
same,inhibition,[16]; [33],-22.5%
same,inhibition,"[16]; single agent, at 5 µM",-11.4%
same,inhibition,[17]; at 0.5 µM,-45.1% (inactive)
same,inhibition,[17]; [30],-21.9%
same,inhibition,[17]; [31],-60.2%
same,inhibition,"[17]; single agent, at 0.05 µM",-41.1%
same,inhibition,"[17]; single agent, at 5 µM",-1.1%
Cc1cc(C=CC#N)cc(C)c1Nc1ccnc(Nc2ccc(C#N)cc2)n1,fold change,[1]; [18],0.909 (inactive)
same,fold change,[1]; [19],0.615
same,cell count,[1]; [20],5740
same,cell count,[1]; [21],6310
same,z-score,[2]; [22],-0.58 (inactive)
same,z-score,[2]; [23],1.5
same,inhibition,[3]; [24],-21.9% (inactive)
same,inhibition,[3]; [25],-35.7%
same,inhibition,[3]; [26],-21.8%
same,inhibition,[3]; [27],-24.8%
same,inhibition,[3]; [28],-44.6%
same,inhibition,[3]; [29],-38.4%
same,inhibition,"[4]; BGB combo, at 5 µM",-13%
same,inhibition,[4]; at 0.5 µM,-0.82% (inactive)
same,inhibition,"[4]; cisplatin combo, at 5 µM",4.37%
same,inhibition,[4]; [30],-15.3%
same,inhibition,[4]; [31],22.4%
same,inhibition,"[4]; single agent, at 5 µM",-11.3%
same,inhibition,"[5]; BGB IC20 combo, at 0.005 µM",-0.887%
same,inhibition,"[5]; BGB IC40 combo, at 0.005 µM",-17%
same,inhibition,"[5]; BGB IC40 combo, at 0.05 µM",-41.8%
same,inhibition,[5]; at 0.5 µM,-20.3% (inactive)
same,inhibition,"[5]; cisplatin combo, at 0.05 µM",-45.8%
same,inhibition,"[5]; cisplatin combo, at 0.5 µM",-18.9%
same,inhibition,"[5]; cisplatin combo, at 5 µM",-30.5%
same,inhibition,[5]; [32],-25.1%
same,inhibition,[6]; at 0.5 µM,-21.6% (inactive)
same,inhibition,[6]; [27],-25.9%
same,inhibition,[6]; [33],2.17%
same,inhibition,[6]; [34],-13.4%
same,inhibition,[7]; at 0.5 µM,-10.2% (inactive)
same,inhibition,[7]; [35],-9.74%
same,inhibition,[7]; [36],-26.3%
same,inhibition,[7]; [37],-28.3%
same,inhibition,[7]; [38],-20.2%
same,inhibition,"[7]; single agent, at 5 µM",0.45%
same,inhibition,[8]; at 0.5 µM,-49.8% (inactive)
same,inhibition,[8]; [39],-61.5%
same,inhibition,[8]; [40],-40%
same,inhibition,[9]; at 0.5 µM,-1.33% (inactive)
same,inhibition,[9]; [41],-1%
same,inhibition,[9]; [42],-1.41%
same,inhibition,[10]; at 0.5 µM,1.47% (inactive)
same,inhibition,[10]; [43],-12.2%
same,inhibition,[10]; [44],6.05%
same,inhibition,[11]; at 0.5 µM,-13.3% (inactive)
same,inhibition,[11]; [33],-13.5%
same,inhibition,[11]; [34],-51.8%
same,inhibition,[12]; at 0.5 µM,-19.9% (inactive)
same,inhibition,[12]; [45],-6.06%
same,inhibition,[12]; [46],-3.72%
same,inhibition,[12]; [47],-45.9%
same,inhibition,[12]; [48],-32.4%
same,inhibition,[13]; [49],96.3%
same,inhibition,[13]; at 0.5 µM,0.87% (inactive)
same,inhibition,[13]; [50],96.7%
same,inhibition,[14],1.39% (inactive)
same,inhibition,[14]; [51],-1.88%
same,inhibition,[14]; [52],-1.66%
same,inhibition,[15]; at 0.5 µM,-3.04% (inactive)
same,inhibition,[15]; [53],-6.25%
same,inhibition,"[15]; cisplatin combination, at 5 µM",-4.4%
same,inhibition,[15]; [54],-11.4%
same,inhibition,"[15]; single agent, at 5 µM",-18.3%
same,inhibition,[16]; at 0.5 µM,-10.6% (inactive)
same,inhibition,"[16]; cisplatin combo, at 5 µM",14.8%
same,inhibition,[16]; [55],-40.8%
same,inhibition,[16]; [33],0.155%
same,inhibition,"[16]; single agent, at 5 µM",-17.1%
same,inhibition,[17]; at 0.5 µM,-12.8% (inactive)
same,inhibition,[17]; [30],-13.1%
same,inhibition,[17]; [31],-15.2%
same,inhibition,"[17]; single agent, at 0.05 µM",1.38%
same,inhibition,"[17]; single agent, at 5 µM",-26.3%
